Results reported in PMC11062922 (Nature Chemical Biology, 2023).
Where two headings read alike, the source gives them in different places.

Key:
[1] = tested on: PRKX;PRKY; parameters: species or system human, MV4-11 + K-562 + COLO205 + SK-N-BE2 + OVCAR-8; conditions: read-out: apparent Kd, n = 1
[2] = tested on: GSK3A; parameters: species or system human, MV4-11 + K-562 + COLO205 + SK-N-BE2 + OVCAR-8; conditions: compound concentrations:0.3nM, 1nM, 3nM, 10nM, 30nM, 100nM, 300nM, 1000nM,R2:0.98330827393916598,slope:1.45562792091779,EC50 Standard Error, by the legend:Standard error of the EC50 estimation as provided by the drc package.
[3] = tested on: GSK3B; parameters: species or system human, MV4-11 + K-562 + COLO205 + SK-N-BE2 + OVCAR-8; conditions: compound concentrations:0.3nM, 1nM, 3nM, 10nM, 30nM, 100nM, 300nM, 1000nM,R2:0.96555674920545798,slope:0.96794765422259599,EC50 Standard Error, by the legend:Standard error of the EC50 estimation as provided by the drc package.
[4] = tested on: LATS1; parameters: species or system human, MV4-11 + K-562 + COLO205 + SK-N-BE2 + OVCAR-8; conditions: compound concentrations:0.3nM, 1nM, 3nM, 10nM, 30nM, 100nM, 300nM, 1000nM,R2:0.97889671835051595,slope:1.6751561590983699,EC50 Standard Error, by the legend:Standard error of the EC50 estimation as provided by the drc package.
[5] = tested on: PKN1; parameters: species or system human, MV4-11 + K-562 + COLO205 + SK-N-BE2 + OVCAR-8; conditions: compound concentrations:0.3nM, 1nM, 3nM, 10nM, 30nM, 100nM, 300nM, 1000nM,R2:0.97867991540409105,slope:0.79419686113227705,EC50 Standard Error, by the legend:Standard error of the EC50 estimation as provided by the drc package.
[6] = tested on: PRKX; parameters: species or system human, MV4-11 + K-562 + COLO205 + SK-N-BE2 + OVCAR-8; conditions: compound concentrations:0.3nM, 1nM, 3nM, 10nM, 30nM, 100nM, 300nM, 1000nM,R2:0.94127289372754697,slope:1.4629649923763099,EC50 Standard Error, by the legend:Standard error of the EC50 estimation as provided by the drc package.
[7] = tested on: CDK1_CycB1; conditions: Highest Assay Concentration (M): 9.9999999999999995E-7
[8] = tested on: CK2alpha1; conditions: Highest Assay Concentration (M): 9.9999999999999995E-7
[9] = tested on: CK2alpha2; conditions: Highest Assay Concentration (M): 9.9999999999999995E-7
[10] = tested on: CLK2; parameters: species or system human, MV4-11 + K-562 + COLO205 + SK-N-BE2 + OVCAR-8; conditions: read-out: apparent Kd, compound concentrations: 100 nM and 1000 nM (sheet 'Samples'), n = 1
[11] = tested on: CAMK4; parameters: species or system human, MV4-11 + K-562 + COLO205 + SK-N-BE2 + OVCAR-8; conditions: read-out: apparent Kd, n = 1
[12] = tested on: CSNK1G3; parameters: species or system human, MV4-11 + K-562 + COLO205 + SK-N-BE2 + OVCAR-8; conditions: read-out: apparent Kd, compound concentrations: 100 nM and 1000 nM (sheet 'Samples'), n = 1
[13] = tested on: TAOK3; parameters: species or system human, MV4-11 + K-562 + COLO205 + SK-N-BE2 + OVCAR-8; conditions: read-out: apparent Kd, n = 1
[14] = tested on: CAMK2D; parameters: species or system human, MV4-11 + K-562 + COLO205 + SK-N-BE2 + OVCAR-8; conditions: read-out: apparent Kd, compound concentrations: 100 nM and 1000 nM (sheet 'Samples'), n = 1
[15] = tested on: STRADA; parameters: species or system human, MV4-11 + K-562 + COLO205 + SK-N-BE2 + OVCAR-8; conditions: read-out: apparent Kd, n = 1
[16] = tested on: ILK; parameters: species or system human, MV4-11 + K-562 + COLO205 + SK-N-BE2 + OVCAR-8; conditions: read-out: apparent Kd, n = 1
[17] = tested on: TBK1; parameters: species or system human, MV4-11 + K-562 + COLO205 + SK-N-BE2 + OVCAR-8; conditions: read-out: apparent Kd; compound concentrations:100 nM and 1000 nM (sheet 'Samples'); n = 1
[18] = tested on: MAPK1; parameters: species or system human, MV4-11 + K-562 + COLO205 + SK-N-BE2 + OVCAR-8; conditions: read-out: apparent Kd, compound concentrations: 100 nM and 1000 nM (sheet 'Samples'), n = 1
[19] = tested on: ERN1; parameters: species or system human, MV4-11 + K-562 + COLO205 + SK-N-BE2 + OVCAR-8; conditions: read-out: apparent Kd, n = 1
[20] = compound concentrations:100 nM and 1000 nM (sheet 'Samples')
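Throughout, for EC50: competition pulldown with Kinobeads ε in cell lysates, inhibitor preincubated 45 min at 4 °C, bound kinases quantified by LC–MS/MS against DMSO control.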
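Throughout, for Kd: competition pulldown with Kinobeads ε in cell lysates, inhibitor preincubated 45 min at 4 °C, bound kinases quantified by LC–MS/MS against DMSO control.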

`CCn1c(-c2nonc2N)nc2c(C#CC(C)(C)O)nc(OCCNC)cc21.Cl` [GSK949675A] gave a potency estimated from few doses [1, 20] of 355 nM, an EC50 [2] of 167 nM and a Kd ([2]; read-out: apparent Kd) of 104 nM. The EC50 [3] was 322 nM, the Kd ([3]; read-out: apparent Kd) was 171 nM and the EC50 [4] was 238 nM. The Kd ([4]; read-out: apparent Kd) was 238 nM, the EC50 [5] was 4240 nM and the Kd ([5]; read-out: apparent Kd) was 4230 nM. It also gave an EC50 [6] of 221 nM and a Kd ([6]; read-out: apparent Kd) of 221 nM.
`CONC1=NC(=O)/C(=C/c2ccc3ncccc3c2)S1` [RO4613269-000] showed an IC50 [7] of 2.74e-06 M, an IC50 [8] of 1.16e-07 M and an IC50 [9] of 6.53e-08 M.
`Clc1cc(Cl)cc(Nc2ccnc(Nc3cc(Cl)cc(Cl)c3)n2)c1` [GSK175726A] gave a potency estimated from few doses ([10]; CATDS: 1.2027926669680101E-2) of 432 nM.
`COc1cc(Nc2ncc3c(C)nc(-c4cc5ccccc5[nH]4)n3n2)cc(OC)c1OC` [GW869516X] gave an IC50 [7] of 1.97e-06 M, an IC50 [8] of 8.51e-08 M and an IC50 [9] of 3.37e-08 M.
With `CCn1c(-c2nonc2N)nc2c(C#CC(C)(C)O)nc(O[C@@H](CN)c3ccccc3)cc21.O=C(O)C(F)(F)F` [GSK1007102B] the potency estimated from few doses [1, 20] was 83.5 nM.
`CC(C)Nc1cc(-c2ccc3c(N)n[nH]c3c2)nc(N)n1` [GSK2221681A] showed a potency estimated from few doses [1, 20] of 1270 nM.
For `O=C(O)C(F)(F)F.O=C(O)C(F)(F)F.O=c1[nH]ccc2nc(N[C@@H]3CCCNC3)nc(Nc3ccc(S(=O)(=O)N4CCOCC4)cc3)c12.O=c1[nH]ccc2nc(N[C@@H]3CCCNC3)nc(Nc3ccc(S(=O)(=O)N4CCOCC4)cc3)c12` [GSK2177277A], the potency estimated from few doses ([11]; compound concentrations: 100 nM and 1000 nM (sheet 'Samples'), CATDS: 6.74489650552607E-3) was 1190 nM, the potency estimated from few doses ([12]; CATDS: 7.8894585802162295E-3) was 605 nM and the potency estimated from few doses ([13]; compound concentrations: 100 nM and 1000 nM (sheet 'Samples'), CATDS: 6.2703295867196796E-3) was 1770 nM.
For `NC(=O)c1cc(-c2ccccc2)cc2c(C3CCNCC3)c[nH]c12` [GSK301362A], the potency estimated from few doses [13, 20] was 1570 nM.
`COc1cc[nH]c1/C=C1\C(=O)Nc2ccc(F)c(C#CC3(O)CCNCC3)c21.Cl` [RO0282986-001] was tested, and the potency estimated from few doses ([14]; CATDS: 2.4491980048065101E-2) was 142 nM, the potency estimated from few doses ([10]; CATDS: 1.56056735722173E-2) was 360 nM and the potency estimated from few doses ([15]; compound concentrations: 100 nM and 1000 nM (sheet 'Samples'), CATDS: 9.4665319729240003E-3) was 1660 nM.
`O=C(O)C(F)(F)F.O=c1[nH]ccc2nc(N[C@@H]3CCNC3)nc(Nc3cc(Cl)cc(Cl)c3)c12` [GSK2188764A] was tested, and the potency estimated from few doses [11, 20] was 977 nM.
`CCn1c(-c2cccnc2O)nc2cnccc21` [SB-736715] was tested, and the potency estimated from few doses ([12]; CATDS: 1.22763705207965E-2) was 2060 nM and the potency estimated from few doses ([16]; compound concentrations: 100 nM and 1000 nM (sheet 'Samples'), CATDS: 1.2476704483333699E-2) was 1980 nM.
With `CC(C)Oc1ccc2c(-c3ccnc(Nc4ccc(N5CCN(C)CC5)cc4)n3)cnn2n1` [GW696155X] the potency estimated from few doses [17] was 621 nM.
For `O=C(O)C(F)(F)F.O=c1[nH]ccc2nc(N[C@@H]3CCNC3)nc(Nc3ccc4c(c3)S(=O)(=O)CC4)c12` [GSK2181306A], the potency estimated from few doses ([12]; CATDS: 9.3335280079581504E-3) was 1060 nM, the potency estimated from few doses ([16]; compound concentrations: 100 nM and 1000 nM (sheet 'Samples'), CATDS: 7.7202242880441098E-3) was 2320 nM and the potency estimated from few doses ([18]; CATDS: 9.4433771330179501E-3) was 1020 nM.
For `CCN(CC)Cc1ccc(Nc2nccc(-c3cnn4ncccc34)n2)cc1` [GW780056X], the potency estimated from few doses ([14]; CATDS: 2.8805291945328802E-2) was 472 nM.
Work on `c1ccc(-c2n[nH]cc2Nc2ccnc3ccccc23)nc1` [GW694077X] yielded a potency estimated from few doses ([10]; CATDS: 3.5523964233137598E-2) of 477 nM.
For `Cc1occc1-c1nc(N)c(OC[C@@H](N)Cc2c[nH]c3ccccc23)cc1-c1cc2c(C)n[nH]c2cn1` [GSK1660450B], the potency estimated from few doses [13, 20] was 76 nM.
With `COc1cc[nH]c1/C=C1\C(=O)Nc2ccc(F)c(C#C[C@@H](O)[C@@H](N)[C@@H](C)O)c21` [RO0283120-000] the potency estimated from few doses [15, 20] was 2010 nM.
Work on `Cl.Cn1c(=O)c(Cc2ccccc2F)cc2cnc(NC3CCOCC3)nc21` [RO3305377-001] yielded a potency estimated from few doses ([11]; compound concentrations: 100 nM and 1000 nM (sheet 'Samples'), CATDS: 1.6194401739627301E-2) of 2150 nM.
`CCC(CC)(CC)n1cnc2c(N)ncnc21` [SKF-97620] showed a potency estimated from few doses ([12]; CATDS: 2.4754449130961701E-2) of 1820 nM, a potency estimated from few doses ([18]; CATDS: 2.7105315036477701E-2) of 1350 nM and a potency estimated from few doses ([15]; compound concentrations: 100 nM and 1000 nM (sheet 'Samples'), CATDS: 2.3464375070220901E-2) of 2220 nM.
For `Nc1nc(-c2ccc3c(N)n[nH]c3c2)cc(N2CCCC(NC(=O)c3ccccc3)C2)n1` (stereo not drawn) [GSK2286775B], the potency estimated from few doses [11, 20] was 1090 nM, the potency estimated from few doses [16, 20] was 1790 nM and the potency estimated from few doses [17] was 342 nM.
Compound `O=C(Nc1n[nH]c2nc(-c3ccccc3O)ccc12)C1CC1` [SB-711880] has a potency estimated from few doses [19, 20] of 1700 nM.
`O=C1N=C(NCCc2ccccc2Cl)S/C1=C\c1ccc2ncccc2c1` [RO4498484-000] was tested, and the potency estimated from few doses ([1]; compound concentrations: 100 nM and 1000 nM (sheet 'Samples'), CATDS: 5.9384973682941697E-2) was 1830 nM.
Compound `COc1cccc(C2=C(c3c(C)n(C)c4ccccc34)C(=O)NC2=O)c1` [RO3300167-000] has a potency estimated from few doses ([19]; compound concentrations: 100 nM and 1000 nM (sheet 'Samples'), CATDS: 7.9309280446682603E-2) of 1540 nM.
